From PubChem BioAssay (EPA / NIEHS) come the findings set out here.

Assay [1] deals with human Peroxisome Proliferator-activated Receptor alpha (PPARa), PPARA (gene 5465) (UniProt Q07869). Kind of assay: ATG_PPARa_TRANS: Attagene TRANS-FACTORIAL HepG2 Assay for human Peroxisome Proliferator-activated Receptor alpha (PPARa) (AID 2283001).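 As to AC50: potency for gain of reporter signal over DMSO so agonist or activator.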 In short, it runs like this: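 Reporter transcripts quantified by RT-PCR plus capillary electrophoresis after 24 h treatment, fitted upward relative to DMSO. Cells: human HepG2 transiently carrying multiple GAL4-UAS reporter units driven by NR-Gal4 chimeras.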
Sequence of human Peroxisome Proliferator-activated Receptor alpha (PPARa), PPARA (gene 5465) (Q07869 whole entry, looked up, the tested form may be a part): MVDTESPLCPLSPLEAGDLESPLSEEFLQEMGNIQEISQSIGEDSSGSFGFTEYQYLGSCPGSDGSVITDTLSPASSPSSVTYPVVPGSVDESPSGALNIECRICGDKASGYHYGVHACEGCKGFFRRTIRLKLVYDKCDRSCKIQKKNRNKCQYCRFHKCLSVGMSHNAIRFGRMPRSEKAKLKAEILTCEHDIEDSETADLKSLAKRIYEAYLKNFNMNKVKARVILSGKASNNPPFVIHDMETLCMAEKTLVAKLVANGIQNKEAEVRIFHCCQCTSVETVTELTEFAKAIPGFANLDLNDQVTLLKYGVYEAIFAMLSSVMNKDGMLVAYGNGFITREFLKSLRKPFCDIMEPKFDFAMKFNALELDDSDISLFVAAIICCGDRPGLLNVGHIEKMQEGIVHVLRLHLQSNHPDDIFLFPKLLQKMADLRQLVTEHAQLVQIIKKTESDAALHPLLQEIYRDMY

For assay [2], the target named is human Peroxisome Proliferator-activated Receptor delta (PPARd), PPARD (gene 5467) (UniProt Q03181). In words: ATG_PPARd_TRANS: Attagene TRANS-FACTORIAL HepG2 Assay for human Peroxisome Proliferator-activated Receptor delta (PPARd) (AID 2283002). In short, it runs like this:
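Read-out is induced reporter mRNA, quantified by RT-PCR with fluorescent labelling and capillary electrophoresis after 24 h dosing. Cells are HepG2 transiently carrying multiple GAL4-UAS reporter units driven by exogenous NR-GAL4 chimeras; DMSO serves as baseline.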

Read-out in assay [3]: Intercellular Adhesion Molecule 1 (ICAM1), ICAM1 (gene 3383)
Kind of assay: BSK_3C_ICAM1: BioMAP Diversity Plus: 3C Assay for Intercellular Adhesion Molecule 1 (ICAM1) Biomarker Activity (AID 2283003; active = hit-call score of the fitted dose curve at least 0.9, where 1 is the maximum; inactive = score below 0.9). To be noted: primary human endothelial cells (HUVEC); actives raise or lower the signal. The gist of the method:
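ELISA readout of ICAM1 in human umbilical vein endothelial cells in the 3C system, taken 24 h post-dose. Gain or loss of signal versus DMSO was fitted in both directions, with SRB total-protein staining run in parallel.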

Assay [4] concerns the target Retinoic acid receptor alpha (Homo sapiens) (UniProt P10276). Kind of assay: ATG_RARa_TRANS: Attagene TRANS-FACTORIAL HepG2 Assay for human Retinoic Acid Receptor alpha (RARa) (AID 2283005). The gist of the method:
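Reporter transcripts, measured by RT-PCR with fluorescent labeling and capillary electrophoresis after 24 h dosing, reflect activity of an exogenous human RARa–GAL4 fusion in transiently transfected HepG2. Fitted for increase relative to DMSO.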

The nature of assay [5]: BSK_3C_Proliferation: Cell Proliferation Assessment in the BioMAP Diversity Plus: 3C Assay (AID 2283006; active = hit-call score of the fitted dose curve at least 0.9, where 1 is the maximum; inactive = score below 0.9;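 as to AC50: potency may reflect either rise or fall in cell number versus DMSO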). The note with it: primary human endothelial cells (HUVEC). The gist of the method:
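Proliferation as total protein: sulforhodamine B (0.1%) stain of TCA-fixed subconfluent human umbilical vein endothelial cells, absorbance 560 nm, 48 h after dosing. Activity fitted in both directions against DMSO baseline.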

Assay [6] has as its target Nuclear receptor subfamily 1 group I member 2 (Homo sapiens) (UniProt O75469). In words: ATG_PXR_TRANS: Attagene TRANS-FACTORIAL HepG2 Assay for human Pregnane X Receptor (PXR) (AID 2283008). The gist of the method:
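Multiplexed TRANS reporter panel in HepG2; this component tracks PXR-Gal4-driven reporter mRNA after 24 h dosing, measured by RT-PCR with capillary electrophoresis fluorescence, fitted against DMSO.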

Assay [7] addresses human Retinoic Acid Receptor gamma (RARg), RARG (gene 5916) (UniProt P13631). In words: ATG_RARg_TRANS: Attagene TRANS-FACTORIAL HepG2 Assay for human Retinoic Acid Receptor gamma (RARg) (AID 2283009). The gist of the method: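 Transactivation of exogenous RARg-Gal4 fusion measured as reporter transcript induction after 24 h in transfected HepG2 cells. RNA reverse-transcribed, amplified, fluorescently labeled and resolved by capillary electrophoresis; increase relative to DMSO.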

Assay [8] concerns the target human RAR-related Orphan Receptor gamma (RORg), RORC (gene 6097) (UniProt P51449). In words: ATG_RORg_TRANS: Attagene TRANS-FACTORIAL HepG2 Assay for human RAR-related Orphan Receptor gamma (RORg) (AID 2283011). In short, it runs like this:
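Activity is scored as increase in GAL4-UAS reporter mRNA over DMSO, detected by fluorescent RT-PCR and capillary electrophoresis in HepG2 cells transiently expressing a RORg-Gal4 chimera, 24 h after dosing.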

Assay [9] addresses human Retinoic Acid Receptor beta (RARb), RARB (gene 5915) (UniProt P10826). Kind of assay: ATG_RARb_TRANS: Attagene TRANS-FACTORIAL HepG2 Assay for human Retinoic Acid Receptor beta (AID 2283004). In short, it runs like this:
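HepG2, transient MRTU transfection, NR–Gal4 chimera, 24 h treatment; RT-PCR plus CE fluorescence detection of reporter mRNA; gain of signal vs DMSO.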

The target of assay [10] is Peroxisome proliferator-activated receptor gamma (Homo sapiens) (UniProt P37231). Kind of assay: ATG_PPARg_TRANS: Attagene TRANS-FACTORIAL HepG2 Assay for human Peroxisome Proliferator-activated Receptor-gamma (PPARg) (AID 2283007). The gist of the method:
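HepG2 cells are transiently transfected with GAL4-UAS reporter units driven by chimeric NR-Gal4 fusions and dosed for 24 h. Reporter mRNA is quantified by RT-PCR, 6-FAM labelling, HpaI digestion and capillary electrophoresis. Induction is scored against DMSO.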

Values joined by “and” are separate entries in the source; they are usually repeats but may differ in a detail not shown here. Equal values may be shown once. Records with an inconclusive call do not appear. A structure can be active in one record and inactive in another. Active and inactive are the calls of the source. The calls were made as follows, unless noted: active = hit-call score of the fitted dose curve at least 0.9, where 1 is the maximum; inconclusive = response in the unintended direction; inactive = score below 0.9.

Sequence of human Peroxisome Proliferator-activated Receptor delta (PPARd), PPARD (gene 5467) (Q03181 whole entry, looked up, the tested form may be a part): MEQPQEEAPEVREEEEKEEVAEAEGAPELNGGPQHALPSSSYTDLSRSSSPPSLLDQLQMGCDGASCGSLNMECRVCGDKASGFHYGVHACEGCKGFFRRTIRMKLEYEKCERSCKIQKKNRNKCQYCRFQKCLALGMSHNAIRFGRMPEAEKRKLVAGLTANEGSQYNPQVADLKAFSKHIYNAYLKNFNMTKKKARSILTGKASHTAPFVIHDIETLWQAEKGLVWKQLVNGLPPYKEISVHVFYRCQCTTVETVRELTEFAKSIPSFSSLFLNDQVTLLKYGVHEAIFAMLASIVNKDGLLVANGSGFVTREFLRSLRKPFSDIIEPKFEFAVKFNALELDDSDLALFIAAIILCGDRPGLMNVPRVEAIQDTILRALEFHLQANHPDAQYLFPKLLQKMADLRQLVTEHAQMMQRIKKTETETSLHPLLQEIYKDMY
Sequence of Nuclear receptor subfamily 1 group I member 2 (Homo sapiens) (O75469 whole entry, looked up, the tested form may be a part): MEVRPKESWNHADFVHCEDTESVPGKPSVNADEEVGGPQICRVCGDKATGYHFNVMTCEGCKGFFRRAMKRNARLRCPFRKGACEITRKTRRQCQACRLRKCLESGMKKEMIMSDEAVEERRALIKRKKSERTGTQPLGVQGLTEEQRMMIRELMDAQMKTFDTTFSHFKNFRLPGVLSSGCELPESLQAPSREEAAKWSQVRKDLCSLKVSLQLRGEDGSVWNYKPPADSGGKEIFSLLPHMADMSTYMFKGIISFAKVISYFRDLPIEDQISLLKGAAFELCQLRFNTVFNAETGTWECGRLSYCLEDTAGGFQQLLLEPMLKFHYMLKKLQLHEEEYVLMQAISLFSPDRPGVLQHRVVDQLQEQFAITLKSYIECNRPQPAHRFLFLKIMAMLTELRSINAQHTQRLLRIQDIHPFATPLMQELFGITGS
Sequence of human Retinoic Acid Receptor beta (RARb), RARB (gene 5915) (P10826 whole entry, looked up, the tested form may be a part): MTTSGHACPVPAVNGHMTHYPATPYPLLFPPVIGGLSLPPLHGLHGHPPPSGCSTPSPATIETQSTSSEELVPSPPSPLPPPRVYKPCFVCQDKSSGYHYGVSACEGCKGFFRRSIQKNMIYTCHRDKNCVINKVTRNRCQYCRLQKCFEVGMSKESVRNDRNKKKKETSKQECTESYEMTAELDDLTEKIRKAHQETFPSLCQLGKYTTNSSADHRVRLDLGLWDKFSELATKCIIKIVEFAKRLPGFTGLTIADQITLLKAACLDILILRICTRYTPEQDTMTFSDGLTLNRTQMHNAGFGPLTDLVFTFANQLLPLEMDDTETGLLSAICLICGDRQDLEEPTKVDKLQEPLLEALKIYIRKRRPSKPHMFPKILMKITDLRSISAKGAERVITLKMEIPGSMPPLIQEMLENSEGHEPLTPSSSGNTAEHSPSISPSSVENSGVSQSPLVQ
Sequence of Peroxisome proliferator-activated receptor gamma (Homo sapiens) (P37231 whole entry, looked up, the tested form may be a part): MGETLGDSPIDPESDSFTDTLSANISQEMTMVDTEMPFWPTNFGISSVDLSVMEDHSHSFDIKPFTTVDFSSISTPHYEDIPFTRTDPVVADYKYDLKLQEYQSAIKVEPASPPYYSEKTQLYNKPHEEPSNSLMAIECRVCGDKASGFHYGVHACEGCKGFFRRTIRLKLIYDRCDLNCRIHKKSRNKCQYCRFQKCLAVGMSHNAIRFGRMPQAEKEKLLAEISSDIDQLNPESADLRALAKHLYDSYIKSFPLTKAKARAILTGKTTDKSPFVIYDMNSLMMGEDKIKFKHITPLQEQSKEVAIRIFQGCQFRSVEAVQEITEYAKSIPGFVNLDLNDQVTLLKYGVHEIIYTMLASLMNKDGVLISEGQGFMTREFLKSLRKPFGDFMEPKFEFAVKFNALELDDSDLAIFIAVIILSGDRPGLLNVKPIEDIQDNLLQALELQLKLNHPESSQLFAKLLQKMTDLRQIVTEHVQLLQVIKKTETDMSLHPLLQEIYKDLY
Sequence of human Retinoic Acid Receptor gamma (RARg), RARG (gene 5916) (P13631 whole entry, looked up, the tested form may be a part): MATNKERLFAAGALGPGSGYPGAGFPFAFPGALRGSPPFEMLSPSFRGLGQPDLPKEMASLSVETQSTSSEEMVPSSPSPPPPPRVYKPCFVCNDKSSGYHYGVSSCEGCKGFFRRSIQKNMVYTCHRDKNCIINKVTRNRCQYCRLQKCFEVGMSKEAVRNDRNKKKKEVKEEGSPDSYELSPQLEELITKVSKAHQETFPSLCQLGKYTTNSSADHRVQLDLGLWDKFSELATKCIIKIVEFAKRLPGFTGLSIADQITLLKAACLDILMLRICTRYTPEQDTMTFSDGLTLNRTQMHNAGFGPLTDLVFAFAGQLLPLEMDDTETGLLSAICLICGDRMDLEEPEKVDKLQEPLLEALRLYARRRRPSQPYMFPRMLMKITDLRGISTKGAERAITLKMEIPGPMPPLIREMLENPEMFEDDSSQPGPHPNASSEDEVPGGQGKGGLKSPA
Sequence of Retinoic acid receptor alpha (Homo sapiens) (P10276 whole entry, looked up, the tested form may be a part): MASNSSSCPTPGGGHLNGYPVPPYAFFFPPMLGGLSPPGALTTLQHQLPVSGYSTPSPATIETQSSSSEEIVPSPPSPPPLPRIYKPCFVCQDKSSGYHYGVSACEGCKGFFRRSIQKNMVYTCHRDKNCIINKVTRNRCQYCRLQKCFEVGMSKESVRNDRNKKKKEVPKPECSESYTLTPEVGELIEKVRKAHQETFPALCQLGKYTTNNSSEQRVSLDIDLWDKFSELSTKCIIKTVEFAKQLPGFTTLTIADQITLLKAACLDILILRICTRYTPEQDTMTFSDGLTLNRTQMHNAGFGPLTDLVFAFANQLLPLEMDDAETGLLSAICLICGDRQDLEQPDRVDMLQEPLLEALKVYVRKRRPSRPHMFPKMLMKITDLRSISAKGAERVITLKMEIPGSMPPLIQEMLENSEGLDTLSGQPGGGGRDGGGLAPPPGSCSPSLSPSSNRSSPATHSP
Sequence of human RAR-related Orphan Receptor gamma (RORg), RORC (gene 6097) (P51449 whole entry, looked up, the tested form may be a part): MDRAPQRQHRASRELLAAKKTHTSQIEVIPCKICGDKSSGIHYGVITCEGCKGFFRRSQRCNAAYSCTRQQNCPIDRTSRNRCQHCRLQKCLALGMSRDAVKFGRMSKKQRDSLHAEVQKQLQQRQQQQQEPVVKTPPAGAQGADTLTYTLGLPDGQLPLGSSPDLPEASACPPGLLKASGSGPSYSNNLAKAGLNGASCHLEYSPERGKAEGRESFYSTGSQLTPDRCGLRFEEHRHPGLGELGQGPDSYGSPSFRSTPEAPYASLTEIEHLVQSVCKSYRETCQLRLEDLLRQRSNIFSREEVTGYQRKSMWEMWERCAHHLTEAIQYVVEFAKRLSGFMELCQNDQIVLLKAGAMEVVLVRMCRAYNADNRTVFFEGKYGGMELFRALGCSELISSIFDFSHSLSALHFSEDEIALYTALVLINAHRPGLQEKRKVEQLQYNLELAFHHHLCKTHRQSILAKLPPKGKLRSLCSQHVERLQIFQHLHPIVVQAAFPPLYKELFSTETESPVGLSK

In the case of `OCCCl`, the compound was called inactive in assay [1], in [2], in assay [3], in assay [4], in [5] and in assay [6]. In addition, the result in [7] and in assay [8] was inactive.
With `O=C1CCCO1`, the call in [1], in [2], in assay [9], in [5], in assay [10] and in [8] was inactive.
In the case of `Cc1cccc(N)c1N`, the outcome in assay [1], in [3], in [9], in [4], in assay [5] and in [10] was inactive. Also, the call in [6] and in [7] was inactive.
As to `CCC12COCN1COC2`, the call in assay [1], in assay [2], in assay [3], in assay [5] and in assay [6] was inactive.
Consider `c1ccc(NNc2ccccc2)cc1`, for which the result in assay [1], in assay [2], in assay [3], in assay [5], in assay [6] and in assay [8] was inactive.
The term AC50 denotes the midpoint of the concentration-response curve, whichever way the signal moves. In the case of `Cc1cc(N=Nc2ccccc2C)ccc1N`, the call in assay [1], in [2] and in [7] was inactive. The AC50 was 13 µM (active) in assay [5], 18.3 µM (active) in [10] and 20.7 µM (active) in assay [6].
For the compound `CN(C)[C@@H]1C(=O)C(C(N)=O)=C(O)[C@@]2(O)C(=O)C3=C(O)c4c(O)cccc4[C@@](C)(O)[C@H]3C[C@@H]12`, the outcome in assay [1], in [2], in assay [5], in [10] and in assay [6] was inactive.
For `O=C(Oc1ccc(Br)cc1)N1CCN2CCC1CC2`, the outcome in [1], in [2], in [5], in [10], in [6] and in assay [7] was inactive.
As to `CC(C)(OOC(C)(C)c1ccccc1)c1ccccc1`, the outcome in [1], in assay [2], in [3], in assay [10], in assay [7] and in [8] was inactive. In addition, the values for the concentration at half-maximal activity (AC50) in [5] and in assay [6] were 31.1 µM (active) and 7.09 µM (active), respectively.
With `Nc1cc(Cl)cc(C(=O)O)c1Cl`, the outcome in [1], in assay [2], in assay [3], in assay [5], in [10] and in [7] was inactive. In addition, in assay [8], the result was inactive.
For `CCNS(=O)(=O)C(F)(F)C(F)(F)C(F)(F)C(F)(F)C(F)(F)C(F)(F)C(F)(F)C(F)(F)F`, the AC50 in [1] is 63.9 µM (active) and 56.2 µM (active); in assay [5] it was 19.3 µM (active) and 46 µM (active) and 43.2 µM (active); in [10], 96.5 µM (active) and 120 µM (active) and 51.2 µM (active); in assay [6] it was 12.7 µM (active) and 9.73 µM (active). Moreover, the call in assay [1], in assay [2], in assay [9], in [4], in [6] and in assay [7] was inactive. For the same compound, the outcome in assay [8] was inactive.
In the case of `O=Cc1ccco1`, the compound was classed as inactive in [1], in assay [2], in assay [3], in [4], in [5] and in [7]. Besides, the result in assay [8] was inactive.
`O=[N+]([O-])c1ccc(Oc2ccc(Cl)cc2Cl)cc1`: the result in assay [1], in assay [2] and in assay [3] was inactive. The AC50 in assay [5] is 32.4 µM (active); in assay [10], 14.3 µM (active); in assay [6] it was 9.58 µM (active).
Consider `CCCCOC(=O)c1ccccc1C(=O)OCc1ccccc1`, for which the compound was called inactive in assay [1], in assay [2] and in assay [6]. Also, the AC50 in [5] is 14.4 µM (active).
On to `CC(C)(C)OOC(=O)c1ccccc1`, for which the result in assay [1], in assay [2] and in assay [5] was inactive.
With `C[C@]12C=CC3=C4CCC(=O)C=C4CC[C@H]3[C@@H]1CC[C@@H]2O`, the outcome in assay [1], in assay [2], in assay [10] and in assay [6] was inactive. For the same compound, the results for the AC50 in assay [2], in [5] and in assay [6] were 73.6 µM (active), 6.61 µM (active) and 26.9 µM (active), respectively.
For the compound `COC(=O)Nc1nc2ccccc2[nH]1`, the compound was called inactive in assay [1], in assay [2], in assay [4], in assay [10], in assay [6] and in assay [7]. For the same compound, in [5], the AC50 is 9.95 µM (active).
